Where “and” joins values, the source holds several entries; their conditions need not be identical. Equal values may be shown once. Calls of active or inactive are those of the source. Rule as the data show it: active = remaining activity below about 50%; inactive = the rest.
Target: Phospholipase D2 (Homo sapiens) (UniProt O14939)
Test: PLD2 inhibitors in cells, cell-based, HEK293, single concentration (AID 602143);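 also: tested at 200 nM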
Conditions: HEK293 cellular PLD2 activity, percent of control; hits give low values

Chain of Phospholipase D2 (Homo sapiens) (O14939 whole entry, looked up): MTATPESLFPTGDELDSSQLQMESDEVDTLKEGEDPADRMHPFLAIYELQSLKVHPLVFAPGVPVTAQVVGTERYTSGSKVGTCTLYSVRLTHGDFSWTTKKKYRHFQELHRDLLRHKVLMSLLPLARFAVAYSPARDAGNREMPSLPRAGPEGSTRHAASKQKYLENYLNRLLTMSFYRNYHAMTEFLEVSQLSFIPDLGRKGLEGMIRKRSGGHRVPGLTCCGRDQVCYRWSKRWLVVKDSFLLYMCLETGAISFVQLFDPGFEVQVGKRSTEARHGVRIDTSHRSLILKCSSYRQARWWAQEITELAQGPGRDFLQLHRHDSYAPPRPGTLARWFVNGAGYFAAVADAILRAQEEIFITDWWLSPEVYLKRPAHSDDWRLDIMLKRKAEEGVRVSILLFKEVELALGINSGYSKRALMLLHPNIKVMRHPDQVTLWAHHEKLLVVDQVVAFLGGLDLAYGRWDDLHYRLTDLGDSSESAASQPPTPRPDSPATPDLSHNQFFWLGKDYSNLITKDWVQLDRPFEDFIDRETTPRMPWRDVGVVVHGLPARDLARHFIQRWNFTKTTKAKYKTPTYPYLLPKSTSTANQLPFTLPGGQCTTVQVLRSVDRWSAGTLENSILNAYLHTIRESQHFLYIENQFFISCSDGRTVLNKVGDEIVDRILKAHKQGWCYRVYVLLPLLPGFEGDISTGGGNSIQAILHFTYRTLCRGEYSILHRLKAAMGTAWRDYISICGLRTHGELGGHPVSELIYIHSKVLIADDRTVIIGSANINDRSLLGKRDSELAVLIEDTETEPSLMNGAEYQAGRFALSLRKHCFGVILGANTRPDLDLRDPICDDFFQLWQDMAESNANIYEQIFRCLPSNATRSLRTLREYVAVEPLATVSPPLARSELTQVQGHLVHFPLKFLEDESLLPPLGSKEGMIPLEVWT
Chain of Phospholipase D2 (Homo sapiens) (O14939 whole entry, looked up): as above

Which remaining activity does the source give for `O=C(NCCN1CCC2(CC1)C(=O)NCN2c1cccc(Cl)c1)c1ccc(F)cc1` here?
Its remaining activity is 65.4% (inactive).

`C[C@@H](CN1CCC2(CC1)C(=O)NCN2c1ccc(F)c(F)c1)NC(=O)c1cnc2ccccc2c1` was tested. Which remaining activity did it give?
The remaining activity was 7.28% (active).

Which remaining activity does the source give for `O=C(NCCN1CCC2(CC1)C(=O)NCN2c1ccccc1)c1cccc(F)n1` here?
Its remaining activity is 63.2% (inactive).

Which remaining activity does the source give for `O=C(NCCN1CCC2(CC1)C(=O)NCN2c1cccc(F)c1)c1ccc(-c2ccccc2)cc1` here?
Its remaining activity is 101% (inactive).

With `CC1(C)C(C(=O)NCCN2CCC3(CC2)C(=O)NCN3c2ccccc2)C1(C)C` as the compound, how does the remaining activity read?
Its remaining activity is 122% (inactive).

Which remaining activity does the source give for `O=C(NCCN1CCC2(CC1)C(=O)NCN2c1ccc(F)cc1)c1cc2ccccc2[nH]1` here?
Its remaining activity is 8.73% (active).

Which remaining activity does the source give for `O=C(NCCN1CCC2(CC1)C(=O)NCN2c1ccc(Cl)cc1)c1cc2cc(F)ccc2[nH]1` here?
The remaining activity was 57% (inactive).

`O=C(NCCN1CCC2(CC1)C(=O)NCN2c1ccccc1)C1CCc2ccccc2C1` (stereo not given) was tested. Which remaining activity did it give?
Its remaining activity is 50.3% (inactive) and 75.3% (inactive).

For `O=C(NCCN1CCC2(CC1)C(=O)NCN2c1ccc(F)c(F)c1)c1cnc2ccccc2c1`, which remaining activity is on record?
The remaining activity was 26.1% (active).

How did the remaining activity turn out when `O=C(c1ccc(F)c(F)c1)N(CCN1CCC2(CC1)C(=O)NCN2c1cccc(F)c1)C(=O)c1ccc(F)c(F)c1` was run?
The remaining activity was 106% (inactive).

Which remaining activity does the source give for `O=C(NCCN1CCC2(CC1)C(=O)NCN2c1ccc(F)cc1)c1ccc(F)cc1` here?
Its remaining activity is 46.9% (active).

With `O=C(NCCN1CCC2(CC1)C(=O)NCN2c1ccccc1)c1ccncn1` as the compound, how does the remaining activity read?
The remaining activity was 93.7% (inactive).

How did the remaining activity turn out when `O=C(NCCN1CCC2(CC1)C(=O)NCN2c1cccc(F)c1)C1CCCCC1` was run?
Its remaining activity is 91% (inactive).

`O=C(NCCN1CCC2(CC1)C(=O)NCN2c1ccccc1)c1cnc2ccccc2c1` was tested. Which remaining activity did it give?
The remaining activity was 56.6% (inactive).

With `O=C(NCCN1CCC2(CC1)C(=O)NCN2c1cccc(F)c1)c1ccc(F)nc1` as the compound, how does the remaining activity read?
The remaining activity was 85.7% (inactive).

With `O=C(NCCN1CCC2(CC1)C(=O)NCN2c1ccc(Br)cc1)c1ccc2ccccc2c1` as the compound, how does the remaining activity read?
The remaining activity was 52% (inactive).

For `O=C(NCCN1CCC2(CC1)C(=O)NCN2c1cccc(F)c1)c1cccc(F)c1`, which remaining activity is on record?
Its remaining activity is 63.4% (inactive).

For `O=C(NCCN1CCC2(CC1)C(=O)NCN2c1ccccc1)c1cccc(Cl)n1`, which remaining activity is on record?
Its remaining activity is 52.9% (inactive).

For `Nc1ccc(C(=O)NCCN2CCC3(CC2)C(=O)NCN3c2ccccc2)cc1OC(F)(F)F`, which remaining activity is on record?
Its remaining activity is 97.3% (inactive).

`O=C(NCCN1CCC2(CC1)C(=O)NCN2c1ccccc1)c1ccnnc1` was tested. Which remaining activity did it give?
Its remaining activity is 101% (inactive).

With `O=C(NCCN1CCC2(CC1)C(=O)Oc1ccccc12)c1cnc2ccccc2c1` as the compound, how does the remaining activity read?
The remaining activity was 57.4% (inactive).

Which remaining activity does the source give for `O=C(NCCN1CCC2(CC1)C(=O)NCN2c1ccccc1)c1ncc[nH]1` here?
Its remaining activity is 113% (inactive).

With `O=C1c2ccccc2C(=O)N1CCCN1CCC2(CC1)C(=O)NCN2c1ccccc1` as the compound, how does the remaining activity read?
The remaining activity was 81% (inactive).

How did the remaining activity turn out when `CCC(=O)N[C@@H](C)CN1CCC2(CC1)C(=O)NCN2c1ccccc1` was run?
Its remaining activity is 95.3% (inactive).

Which remaining activity does the source give for `O=C(c1cnc2ccccc2c1)N1CCC[C@@H]1CN1CCC2(CC1)C(=O)NCN2c1ccccc1` here?
Its remaining activity is 106% (inactive).

For `O=C(c1cnc2ccccc2c1)N1CCCC1CN1CCC(n2c(=O)[nH]c3ccccc32)CC1` (stereo not given), which remaining activity is on record?
The remaining activity was 54.2% (inactive).

For `O=C(NCCN1CCC2(CC1)C(=O)NCN2c1cccc(F)c1)c1cnc2ccccc2c1`, which remaining activity is on record?
Its remaining activity is 5.53% (active).

For `O=C(NCCN1CCC2(CC1)C(=O)NCN2c1ccc(F)cc1)c1ccc2cc(F)ccc2c1`, which remaining activity is on record?
Its remaining activity is 61.1% (inactive).

With `O=C(NCCN1CCC2(CC1)C(=O)NCN2c1ccc(Cl)cc1)c1cc2ccccc2[nH]1` as the compound, how does the remaining activity read?
The remaining activity was 48.1% (active).

Which remaining activity does the source give for `CCCCCC(=O)NCCN1CCC2(CC1)C(=O)NCN2c1cccc(F)c1` here?
The remaining activity was 80.7% (inactive).

`CCOC(=O)CCN1CCC2(CC1)C(=O)NCN2c1ccccc1` was tested. Which remaining activity did it give?
Its remaining activity is 91.6% (inactive).

Which remaining activity does the source give for `O=C(NCCN1CCC2(CC1)C(=O)NCN2c1cccc(Cl)c1)c1cc2cc(F)ccc2[nH]1` here?
The remaining activity was 40.2% (active).

With `COc1cc(OC)cc(C(=O)NCCN2CCC3(CC2)C(=O)NCN3c2cccc(F)c2)c1` as the compound, how does the remaining activity read?
The remaining activity was 84.7% (inactive).

For `O=C(c1c(F)cccc1F)N(CCN1CCC2(CC1)C(=O)NCN2c1cccc(F)c1)C(=O)c1c(F)cccc1F`, which remaining activity is on record?
Its remaining activity is 88.1% (inactive).

With `O=C(NCCN1CCC2(CC1)C(=O)NCN2c1ccccc1)c1cnc2ccccc2n1` as the compound, how does the remaining activity read?
Its remaining activity is 101% (inactive).
